Experimental data: the supplement of paper PMC10849652
Of roughly 7,900 targets only a part is listed; those with a hit were picked by preference. About 0.6% of all pairs of compound and target were hits. Values without a mark were called inactive.

Legend:
Experiment in all cases: log2 fold change, soluble protein after heating vs DMSO (PISA); higher = thermal stabilisation; K562 cells, 10 uM, 30 min; active = over 0.2 and 3.5 SD of the protein, either way, in both replicates (recomputed)
IRAK-1-4 Inhibitor I = compound: C1COCCN1CCN2C3=CC=CC=C3N=C2NC(=O)C4=CC(=CC=C4)[N+](=O)[O-] [IRAK-1-4 Inhibitor I]
Outline: (§1)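 K562 cells at 2×10^6 cells/mL were treated with 10 μM compound for 30 min. Aliquots were heated for 3 min across 48°C-58°C, pooled, and extracted in PBS with 0.5% NP-40 at 4°C; soluble protein was the supernatant after 21,000xg for 90 min. Soluble protein was quantified by TMTpro 16plex LC-MS/MS with channel sums equalised, and reported as log2 fold change in thermal stability against DMSO controls, with values from duplicates.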

ibrutinib = compound: C=CC(=O)N1CCC[C@@H](n2nc(-c3ccc(Oc4ccccc4)cc3)c3c(N)ncnc32)C1 [ibrutinib]
Outline: as §1

[1] = compound: CC(=O)c1cnc2ccc(-c3cc(Cl)c(O)c(Cl)c3)nc2c1N[C@H]1CC[C@H](CN(C)C)CC1
Outline: as §1

ralimetinib = compound: CC(C)(C)Cn1c(N)nc2ccc(-c3[nH]c(C(C)(C)C)nc3-c3ccc(F)cc3)nc21 [ralimetinib]
Outline: as §1

[2] = compound: CC(C)(O)CC(=O)NCCn1ccc2ncnc(Nc3ccc(Oc4cccc(C(F)(F)F)c4)c(Cl)c3)c21
Outline: as §1

[3] = compound: CC(C)C1=C2N=C(C=C(N2N=C1)NCC3=CC=CC=C3)NCCCCCCN
Outline: as §1

[4] = compound: CC(C)C[C@@H](C=O)NC(=O)[C@H](CC(C)C)NC(=O)[C@H](CC(C)C)NC(=O)OCc1ccccc1
Outline: as §1

pinometostat = compound: CC(C)N(C[C@H]1O[C@@H](n2cnc3c(N)ncnc32)[C@H](O)[C@@H]1O)[C@H]1C[C@@H](CCc2nc3cc(C(C)(C)C)ccc3[nH]2)C1 [pinometostat]
Outline: as §1

[5] = compound: CC1=C(C(CC(=O)N1)C2=CC=C(C=C2)C(F)(F)F)C(=O)NC3=C(C=C4C(=C3)C=NN4)F
Outline: as §1

[6] = compound: CC1=C(C2=C(C=C1)C(=O)C3=CC=CC=C3N2CCCN)C
Outline: as §1

Chain of UniProt Q5VTL8 (Q5VTL8 whole entry, looked up): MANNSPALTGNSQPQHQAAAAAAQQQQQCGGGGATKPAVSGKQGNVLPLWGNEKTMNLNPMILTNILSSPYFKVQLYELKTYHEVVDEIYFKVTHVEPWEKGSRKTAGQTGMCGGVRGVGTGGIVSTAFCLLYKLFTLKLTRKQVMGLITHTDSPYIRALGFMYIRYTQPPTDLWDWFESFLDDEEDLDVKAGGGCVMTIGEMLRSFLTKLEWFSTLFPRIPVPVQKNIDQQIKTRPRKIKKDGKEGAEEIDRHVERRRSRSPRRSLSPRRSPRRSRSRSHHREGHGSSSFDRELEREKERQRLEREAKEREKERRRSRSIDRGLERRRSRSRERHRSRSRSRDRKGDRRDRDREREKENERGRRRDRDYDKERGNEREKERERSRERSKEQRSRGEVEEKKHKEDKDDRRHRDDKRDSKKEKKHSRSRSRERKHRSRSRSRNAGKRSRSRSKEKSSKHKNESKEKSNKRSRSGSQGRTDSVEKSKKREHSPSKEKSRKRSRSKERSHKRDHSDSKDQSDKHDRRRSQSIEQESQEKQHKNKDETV
Chain of UniProt Q8IZL8 (Q8IZL8 whole entry, looked up): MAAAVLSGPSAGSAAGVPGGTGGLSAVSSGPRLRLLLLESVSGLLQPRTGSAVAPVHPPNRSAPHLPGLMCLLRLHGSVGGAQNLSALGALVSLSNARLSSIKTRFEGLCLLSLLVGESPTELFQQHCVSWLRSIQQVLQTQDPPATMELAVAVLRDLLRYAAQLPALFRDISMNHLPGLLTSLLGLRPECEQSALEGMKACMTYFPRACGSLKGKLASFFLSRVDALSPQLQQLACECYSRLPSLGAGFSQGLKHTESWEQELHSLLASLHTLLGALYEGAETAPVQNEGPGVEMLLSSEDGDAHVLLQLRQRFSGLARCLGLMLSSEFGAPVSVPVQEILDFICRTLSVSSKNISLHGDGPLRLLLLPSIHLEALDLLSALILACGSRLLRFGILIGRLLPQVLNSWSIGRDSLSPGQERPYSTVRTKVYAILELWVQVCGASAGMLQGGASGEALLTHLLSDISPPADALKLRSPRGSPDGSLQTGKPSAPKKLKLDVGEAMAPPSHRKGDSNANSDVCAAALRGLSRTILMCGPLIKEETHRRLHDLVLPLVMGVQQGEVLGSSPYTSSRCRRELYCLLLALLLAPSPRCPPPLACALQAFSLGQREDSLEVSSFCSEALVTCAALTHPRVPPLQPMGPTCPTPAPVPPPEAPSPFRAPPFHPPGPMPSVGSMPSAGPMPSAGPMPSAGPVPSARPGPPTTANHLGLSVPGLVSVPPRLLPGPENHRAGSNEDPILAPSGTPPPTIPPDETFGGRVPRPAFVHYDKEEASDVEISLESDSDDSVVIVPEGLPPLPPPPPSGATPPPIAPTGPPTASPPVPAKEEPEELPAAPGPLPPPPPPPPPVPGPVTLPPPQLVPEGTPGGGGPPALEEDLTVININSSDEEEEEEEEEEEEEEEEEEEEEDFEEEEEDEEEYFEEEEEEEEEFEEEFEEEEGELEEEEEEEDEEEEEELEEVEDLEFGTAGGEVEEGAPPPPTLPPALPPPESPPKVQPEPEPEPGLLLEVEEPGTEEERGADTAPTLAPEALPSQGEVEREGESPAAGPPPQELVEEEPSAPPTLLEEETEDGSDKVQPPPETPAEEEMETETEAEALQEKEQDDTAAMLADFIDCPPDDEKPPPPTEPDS
Chain of UniProt P53350 (P53350 whole entry, looked up): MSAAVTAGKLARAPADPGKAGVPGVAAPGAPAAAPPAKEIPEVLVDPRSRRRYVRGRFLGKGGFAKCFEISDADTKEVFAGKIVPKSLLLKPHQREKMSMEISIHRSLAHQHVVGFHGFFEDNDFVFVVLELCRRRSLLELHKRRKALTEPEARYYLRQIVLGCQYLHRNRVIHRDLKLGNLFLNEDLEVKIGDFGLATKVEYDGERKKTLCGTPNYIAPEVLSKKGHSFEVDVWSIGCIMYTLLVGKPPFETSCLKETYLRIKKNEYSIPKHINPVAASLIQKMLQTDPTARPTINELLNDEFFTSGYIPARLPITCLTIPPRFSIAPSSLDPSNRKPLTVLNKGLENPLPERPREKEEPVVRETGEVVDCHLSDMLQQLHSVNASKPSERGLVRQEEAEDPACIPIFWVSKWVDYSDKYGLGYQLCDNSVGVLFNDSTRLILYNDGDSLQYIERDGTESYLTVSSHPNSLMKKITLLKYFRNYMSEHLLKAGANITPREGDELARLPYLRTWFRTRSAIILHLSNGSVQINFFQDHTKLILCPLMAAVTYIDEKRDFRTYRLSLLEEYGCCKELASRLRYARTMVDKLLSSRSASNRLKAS
Chain of UniProt O00408 (O00408 whole entry, looked up): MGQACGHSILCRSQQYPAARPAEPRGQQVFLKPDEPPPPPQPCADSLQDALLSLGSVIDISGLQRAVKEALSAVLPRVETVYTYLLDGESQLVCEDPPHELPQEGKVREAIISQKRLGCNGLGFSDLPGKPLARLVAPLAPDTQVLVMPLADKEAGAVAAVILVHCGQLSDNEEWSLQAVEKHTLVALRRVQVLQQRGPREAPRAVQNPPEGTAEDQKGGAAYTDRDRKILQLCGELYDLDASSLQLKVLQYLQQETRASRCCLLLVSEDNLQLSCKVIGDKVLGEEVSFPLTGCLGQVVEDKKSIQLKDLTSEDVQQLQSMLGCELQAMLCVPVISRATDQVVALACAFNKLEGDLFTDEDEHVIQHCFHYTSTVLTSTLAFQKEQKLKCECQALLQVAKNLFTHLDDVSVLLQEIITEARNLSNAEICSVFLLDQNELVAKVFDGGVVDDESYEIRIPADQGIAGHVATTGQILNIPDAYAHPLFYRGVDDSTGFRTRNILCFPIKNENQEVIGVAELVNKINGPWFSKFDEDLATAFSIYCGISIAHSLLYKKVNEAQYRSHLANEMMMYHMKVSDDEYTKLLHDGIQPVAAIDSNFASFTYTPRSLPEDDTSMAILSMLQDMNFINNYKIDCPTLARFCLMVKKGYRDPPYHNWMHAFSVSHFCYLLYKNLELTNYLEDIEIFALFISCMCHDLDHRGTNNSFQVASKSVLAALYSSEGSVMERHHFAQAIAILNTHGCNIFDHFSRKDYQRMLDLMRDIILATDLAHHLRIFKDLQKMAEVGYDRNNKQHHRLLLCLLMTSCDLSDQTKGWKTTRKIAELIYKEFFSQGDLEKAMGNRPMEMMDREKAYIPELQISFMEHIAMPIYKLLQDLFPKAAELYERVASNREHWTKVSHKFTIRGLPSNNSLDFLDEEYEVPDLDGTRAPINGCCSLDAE
Chain of UniProt O00625 (O00625 whole entry, looked up): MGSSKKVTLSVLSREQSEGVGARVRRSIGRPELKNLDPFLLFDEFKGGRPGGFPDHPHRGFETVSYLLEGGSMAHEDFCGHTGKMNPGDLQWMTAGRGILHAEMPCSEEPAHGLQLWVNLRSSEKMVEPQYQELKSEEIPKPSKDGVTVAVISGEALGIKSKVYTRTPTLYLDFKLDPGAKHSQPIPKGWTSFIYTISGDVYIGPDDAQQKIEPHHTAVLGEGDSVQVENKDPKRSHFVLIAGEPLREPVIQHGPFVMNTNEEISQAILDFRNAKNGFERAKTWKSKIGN
Chain of UniProt Q15121 (Q15121 whole entry, looked up): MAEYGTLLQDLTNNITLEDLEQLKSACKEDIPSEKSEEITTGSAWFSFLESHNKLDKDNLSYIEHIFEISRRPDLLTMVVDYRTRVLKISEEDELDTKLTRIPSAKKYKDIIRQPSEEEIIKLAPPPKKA
Chain of UniProt Q92968 (Q92968 whole entry, looked up): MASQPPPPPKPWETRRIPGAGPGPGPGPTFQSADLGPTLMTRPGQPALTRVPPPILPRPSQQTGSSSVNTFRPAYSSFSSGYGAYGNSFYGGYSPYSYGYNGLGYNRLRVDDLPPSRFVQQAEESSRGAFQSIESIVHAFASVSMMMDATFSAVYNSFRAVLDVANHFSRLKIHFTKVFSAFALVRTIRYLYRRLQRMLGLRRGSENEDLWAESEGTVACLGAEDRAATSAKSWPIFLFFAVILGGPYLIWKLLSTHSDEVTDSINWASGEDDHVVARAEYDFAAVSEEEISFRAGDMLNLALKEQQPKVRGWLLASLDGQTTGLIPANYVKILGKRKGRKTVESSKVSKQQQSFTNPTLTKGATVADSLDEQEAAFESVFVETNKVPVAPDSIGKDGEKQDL
Chain of UniProt Q14442 (Q14442 whole entry, looked up): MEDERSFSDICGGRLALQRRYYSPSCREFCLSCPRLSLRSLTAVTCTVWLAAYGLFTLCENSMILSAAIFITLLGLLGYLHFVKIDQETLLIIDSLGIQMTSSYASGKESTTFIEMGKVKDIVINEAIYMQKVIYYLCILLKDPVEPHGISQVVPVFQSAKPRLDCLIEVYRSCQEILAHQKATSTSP
Chain of UniProt O96013 (O96013 whole entry, looked up): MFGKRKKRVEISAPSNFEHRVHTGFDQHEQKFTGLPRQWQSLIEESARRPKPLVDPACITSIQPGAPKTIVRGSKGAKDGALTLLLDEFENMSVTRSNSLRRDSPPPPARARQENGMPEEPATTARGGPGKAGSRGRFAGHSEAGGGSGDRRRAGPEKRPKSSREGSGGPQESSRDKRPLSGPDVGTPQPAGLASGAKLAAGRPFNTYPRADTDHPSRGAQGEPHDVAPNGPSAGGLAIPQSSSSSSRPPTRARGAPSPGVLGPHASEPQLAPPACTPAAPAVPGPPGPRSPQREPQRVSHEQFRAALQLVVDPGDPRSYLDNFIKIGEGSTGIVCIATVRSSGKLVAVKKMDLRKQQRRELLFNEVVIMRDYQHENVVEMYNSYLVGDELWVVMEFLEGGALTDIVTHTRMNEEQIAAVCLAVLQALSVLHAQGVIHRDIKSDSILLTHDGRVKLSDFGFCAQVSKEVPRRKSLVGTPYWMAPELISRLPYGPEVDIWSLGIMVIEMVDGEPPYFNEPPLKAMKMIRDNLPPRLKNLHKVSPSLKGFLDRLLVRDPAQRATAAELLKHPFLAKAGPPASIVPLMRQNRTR
Chain of UniProt Q9Y2Y1 (Q9Y2Y1 whole entry, looked up): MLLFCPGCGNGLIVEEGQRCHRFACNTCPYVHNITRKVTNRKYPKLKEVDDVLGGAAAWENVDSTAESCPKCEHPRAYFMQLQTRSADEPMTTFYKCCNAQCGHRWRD

Target	log2 fold change (IRAK-1-4 Inhibitor I)	log2 fold change (ibrutinib)	log2 fold change [1]	log2 fold change (ralimetinib)	log2 fold change [2]	log2 fold change [3]	log2 fold change [4]	log2 fold change (pinometostat)	log2 fold change [5]	log2 fold change [6]
PDS5A (UniProt Q29RF7)	-0.168	-0.041	-0.063	-0.012	-0.344	-0.61	0.272	0.045	0.221	-0.103
PRPF38B (UniProt Q5VTL8)	-0.158	-0.005	-0.646 (active)	-0.025	0.045	-0.06	0.03	-0.029	-0.007	0.159
PAK4 (UniProt O96013)	0.038	-0.032	0.173	-0.084	0	0.015	0.07	0.016	-0.052	0.049
PMM1 (UniProt Q92871)	-0.06	0.039	-0.011	-0.024	0.014	0.187	0.019	-0.037	0.02	0.049
PSMD8 (UniProt P48556)	-0.058	-0.033	0.076	-0.012	0.022	0.016	-0.194	0.031	0.051	-0.014
PTPN23 (UniProt Q9H3S7)	-0.008	-0.052	-0.044	0.013	-0.061	-0.095	0.038	-0.009	-0.036	0.046
POLR2K (UniProt P53803)	-0.041	0.003	0.059	-0.093	0.028	0.429 (active)	0.093	-0.092	-0.02	0.027
PEX13 (UniProt Q92968)	0.053	-0.067	-0.011	0.062	-0.193	-0.201	0.036	-0.032	0.003	0.024
PTDSS1 (UniProt P48651)	-0.146	0.118	0.021	0.029	-0.023	-0.585 (active)	0.061	0.212	0.093	0.035
PPP6R1 (UniProt Q9UPN7)	0	0.009	0.039	-0.01	-0.031	-0.077	0.038	-0.047	0.003	-0.041
PDSS2 (UniProt Q86YH6)	0.1	0.074	0.058	-0.059	-0.089	-0.085	0.054	-0.017	-0.438 (active)	-0.022
PDE12 (UniProt Q6L8Q7)	0.118	0.015	0.085	-0.036	-0.006	-0.032	0.03	-0.031	0.01	0.033
PDCD4 (UniProt Q53EL6)	-0.043	-0.05	0.271	-0.042	-0.091	-0.194	-0.015	-0.046	-0.123	-0.17
PIR (UniProt O00625)	-0.016	0.019	0.016	-0.056	0.073	0.011	-0.042	-0.01	0.015	0.037
QKI (UniProt Q96PU8)	-0.034	-0.004	-0.113	0.007	0.019	-0.221	-0.005	-0.026	0.046	-0.043
PEA15 isoform 2 (UniProt Q15121)	0.025	-0.024	0.054	0.007	-0.079	-0.045	-0.046	-0.004	0.007	0.038
PDCD2L (UniProt Q9BRP1)	-0.034	-0.006	0.07	0.047	-0.115	0.078	0.042	0.007	0.065	0.041
POLR2M (UniProt P0CAP2)	-0.022	-0.017	0.067	0.016	0.001	0.059	0.058	-0.02	0.067	0
PIK3R1 (UniProt P27986)	0.032	-0.004	0.077	0.038	-0.04	-0.011	0.027	0.083	0.004	0.072
PELP1 (UniProt Q8IZL8)	0.017	-0.017	-0.106	0.04	-0.031	0.017	-0.019	0.008	0.029	-2.07 (active)
PLCL1 (UniProt Q15111)	-0.007	0.31	0.08	0.125	-0.329	-0.102	0.089	0.365	-0.086	-0.193
PTP4A1 (UniProt Q93096)	-0.011	-0.05	0.092	-0.096	0.013	-0.049	-0.062	-0.02	0.008	-0.179
PLK1 (UniProt P53350)	-0.035	0.022	-1.17 (active)	0.006	-0.011	0.186	0.015	0.019	0.005	0.144
PARG (UniProt Q86W56)	-0.047	-0.022	-0.124	0.045	-0.075	-0.203	0.043	0.059	0.001	0.331 (active)
PTMA (UniProt P06454)	0.034	0.049	0.127	0.251	-0.133	0.085	-0.289	-0.092	0.063	-0.021
PPM1G (UniProt O15355)	-0.095	-0.102	-0.098	-0.044	-0.17	-0.223	0.088	-0.067	-0.121	-0.002
PIGH (UniProt Q14442)	-0.207	0.022	-0.004	-0.017	0.023	0.014	-0.004	0.139	–	0.096
POLR3K (UniProt Q9Y2Y1)	0.026	0.044	-0.013	-0.084	-0.07	0.124	0.089	0.043	0.032	-0.039
PDE2A (UniProt O00408)	0.083	0.026	-0.001	0.12	-0.082	0.014	-0.009	-0.007	-0.064	0.043
POLR1A (UniProt O95602)	0.06	0.06	0.022	0.153	-0.022	-0.091	0.005	0.07	0.052	-0.14
